Experimental data from PubChem BioAssay (NCATS).
Inconclusive results are not listed. Unmarked numbers belong to inactive results. Active and inactive are the calls of the source. Calls follow the shape of the dose curve; as a rule, active = well fitted inhibition curve with a large enough effect; inconclusive = small, poorly fitted or top-dose-only effect; inactive = no such curve, though single readings can be large or run the other way. Starred links: 1 amine or outer side, 2 acyl side, 3 side chain; linkers in the order of their positions; H or OH if unused. Positions of bridges follow the written chain, without caps; N, C: chain ends. Non-standard residues stand in square brackets, D forms with d. Residues, ends and D or L forms follow the SMILES beside them. ξ: configuration not given here. *: point of attachment. X3 = C[C@@H](Oc1ccc([C@H](N[*:1])C(=O)[*:2])cc1)[C@]1(/C=C\C(=O)[*:3])CO1; d(aIle) = CC[C@H](C)[C@@H](N)C(=O)O; X2 = CC(C)[C@@H](O)C(C)C(=O)*; ξNMeF = CNC(Cc1ccccc1)C(=O)O; ξT = CC(O)C(N)C(=O)O; ξS = NC(CO)C(=O)O

assay: qHTS for inhibitors of ER calcium dysfunction: SERCaMP assay screened against the NCATS CANVASS Library (AID 1347393); settings: SH-SY5Y GLuc-SERCaMP (Gaussia luciferase released on ER calcium loss) secretion, thapsigargin, luminescence; series mostly up to 76.6 µM; activity change, negative = inhibition: at the top concentration; also: nearly all actives have a fitted effect of over 40% in size;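 as to activity change, negative = inhibition: lower secreted reporter signal means inhibitor of ER calcium depletion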
Description: Natural products and their derivatives continue to be wellsprings of nascent therapeutic potential. However, many laboratories have limited resources for biological evaluation, leaving their previously isolated or synthesized compounds largely or completely untested. To address this issue, the Canvass library of natural products was assembled (https://tripod.nih.gov/canvass), in collaboration with academic and industry researchers, for quantitative high-throughput screening (qHTS) across a diverse set of cell-based and biochemical assays. The pure (>85% purity by liquid chromatography/mass spectrometry [LC/MS]) Canvass library of 346 natural products were submitted by 45 academic laboratories and companies around the world. We collected pure natural products to circumvent deconvolution and structure elucidation due to time and resource limitations. The library was formatted into 1536-well plates and evaluated in 50 qHTS (in an 11-pnt concentration series) bioassays with broad scope of disease-relevant mechanisms. The resulting data set from 50 different assays was then systematically analyzed to identify overall trends and specific natural products with interesting biological activities. Reported herein are the results of each individual qHTS and their corresponding assay protocol. The SERCaMP assay detects ER calcium dysfunction. A Gaussia luciferase-based reporter protein (GLuc-SERCaMP) is expressed in SH-SY5Y cells and secreted in response to ER calcium depletion. Small molecules that stabilize ER calcium inhibit GLuc-SERCaMP release. National Center for Advancing Translational Sciences (NCAwsTS), Rockville, MD National Institute of Health (NIH), Bethesda, Maryland
SERCaMP assay protocol: 1. In a white-solid bottom 1536-well tissue culture plate (Corning 7494), 5 uL of SH-SY5Y-GLuc SERCaMP MJH297 derived (MP_G) cells were dispensed using a Multidrop Combi (Thermo Fisher Scientific) at a final concentration of 1000 cells / well. 2. The assay plates were incubated for 4 hours at 37C, 5% CO2, 95% humidity to acclimate and attach. 3. […] of compounds (in DMSO; columns 5-48), and positive control Bromocriptine (10 mM; 1:2 dilution; 16-points; n = 2; column 2, rows 1-32) were pin transferred into the assay plates using the Kalypsis pin tool (Wako USA) equipped with a 1536-well pin heads. This yields a final CANVASS compound concentration of 0.001 - 38.2 uM. 4. The assay plates were incubated for 16 hours at 37C, 5% CO2, 95% humidity. 5. After compound treatment, 1 uL per well of (6x) 600 nM Thapsigargin into column 1, rows 17 - 32; column 2, rows 1 - 32; columns 4 - 48, rows 1 - 32 using the BioRAPTR liquid dispenser. As a control 1 uL of (1x) Media was dispensed into column 1, rows 1 - 16; and into column 3, rows 1 - 32. 6. The assay plates were incubated for 4 hours at 37C, 5% CO2, 95% humidity. 7. After 4 hours, 1 uL of (7x) substrate Coelenterazine (diluted 1:200 in Pierce Glow Assay buffer) was dispensed into columns 1 - 48, rows 1 - 32. 8. The plates were centrifuged for 5 seconds at 1000 rpm. 9. Luminescence signal was obtained via the ViewLux plate reader (Perkin Elmer) using the clear emission filter and 1x binning, 5 seconds exposure settings.
% is scaled to controls: 0 for no effect and ±100 for the full control effect; potency is read from the fitted curve at half-maximal effect.

Compound | Potency | activity change, negative = inhibition
C=CC(C)(C)[C@@]12C[C@H]3C(=O)N/C(=C\c4cnc[nH]4)C(=O)N3[C@@H]1Nc1ccccc12 | 34.3 µM (active) | –
C=C[C@H]1CN2CCc3c([nH]c4cccc(OC)c34)[C@@H]2C[C@@H]1/C(=C\OC)C(=O)OC | 17.2 µM (active) | –
CO[C@H]([C@@H](C)[C@H]1O[C@]1(C)C[C@H](C)/C=C/C=C(\C)[C@H]1O[C@@H](CC(=O)O)CC[C@@H]1C)[C@@H](C)O | – | 179%
C[C@]12CC(O)C3[C@@H](CCC4C[C@@H](O)CC[C@@]43CO)[C@@]1(O)CC[C@@H]2C1=CC(=O)OC1 (stereo not given in full) | – | 23.2%
CO[C@H]1C[C@H](O[C@H]2[C@@H](O)C[C@H](O[C@H]3CC[C@]4(C=O)[C@H]5CC[C@]6(C)C(C7=CC(=O)OC7)CC[C@]6(O)[C@@H]5CC[C@]4(O)C3)O[C@@H]2C)O[C@H](C)[C@H]1O[C@H]1C[C@@H](OC)[C@@H](O[C@@H]2O[C@H](CO)[C@@H](O)[C@H](O)[C@H]2O)[C@@H](C)O1 (stereo not given in full) | – | 18.8%
CC[C@@H]1CN2CCC3(Nc4cccc(OC)c4C3=O)[C@@H]2C[C@@H]1/C(=C\OC)C(=O)OC (stereo not given in full) | 12.2 µM (active) | –
C1=C2CCCN[C@H]2C2CC1[C@H]1CCCCN1C2 (stereo not given in full) | – | -41.5%
O[C@H]1C=C[C@@]23CCN(Cc4cc5c(cc42)OCO5)[C@@H]3C1 | – | -28.2%
CCCCC1CC[C@H]2CCCC(CCC)N12 (stereo not given in full) | – | -22.5%
C[N+](C)(C)CCc1c[nH]c2ccccc12 | – | -2.22%
CO[C@@H](/C=C/CC/C=C/C(=O)O)[C@@H](O)[C@H](C)/C=C(\C)[C@H](O)[C@H](C)C(=O)CCCC1CC(=O)NC(=O)C1 | – | -2.36%
C/C=C(\C)C(=O)O[C@@H]1[C@@H](O)[C@@H]2O[C@H]3[C@H](O[C@@H](CCCCC)CCCCCCC(=O)CCC(=O)OC[C@@H](O2)[C@H]1OC(=O)/C=C/c1ccccc1)O[C@H](C)[C@H](OC(C)=O)[C@@H]3O | 0.086 µM (active) | –
C[C@]12CCC3[C@@H](CC[C@@H]4C[C@@H](O)CC[C@]34CO)[C@@]1(O)CC[C@@H]2C1=CC(=O)OC1 (stereo not given in full) | – | 3.58%
CC[C@@H]1CN2CCc3c([nH]c4cccc(OC)c34)[C@@H]2C[C@@H]1/C(=C\OC)C(=O)OC | 8.6 µM (active) | –
C=C(C)[C@H]1C(=O)c2c3c(cc4c5c(n1c24)[C@@]1(C)[C@@H](CC[C@H]2[C@](C)(/C=C/C=C(\C)C(=O)O)[C@@H](O)CC[C@@]21C)C5)C1=CC(C)(C)OC(C)(C)[C@H]1[C@@H]3O | – | 75%
C/C=C1/CN2CC[C@@]34c5ccccc5N(C)[C@@H]3[C@@H]2C[C@@H]1[C@H]4C(=O)OC | 0.86 µM (active) | –
CC[C@H](C)[C@H]1NC(=O)[C@@H](NC(=O)C(C)[C@H](O)C(C)C)[C@@H](C)OC(=O)C2COC(=O)CNC(=O)/C=C\[C@]3(CO3)[C@@H](C)Oc3ccc(cc3)[C@H](NC1=O)C(=O)N(C)C(Cc1ccccc1)C(=O)NC(C(C)O)C(=O)N2 (stereo not given in full) (X2-T[d(aIle)][X3][ξNMeF][ξT][ξS]; ester 1-C; linker 3-6 via G) | – | -25.2% [at 45.8 µM]
C/C=C1/CN2CC[C@]34C(=C(C(=O)OC)[C@H]1C[C@H]23)Nc1ccccc14 | 19.3 µM (active) | –
CC[C@H]1CN2CCc3c([nH]c4cccc(OC)c34)[C@@H]2C[C@@H]1/C(=C\OC)C(=O)OC | 13.6 µM (active) | –
C/C=C/[C@@H]1[C@H]2C[C@@H](C)CC[C@@H]2C(C)=C[C@H]1C(=O)c1c(O)c(-c2ccc(O)cc2)c[nH]c1=O | 19.3 µM (active) | –
COC1=C(C2=C(OC)C(=O)c3cc4c(c(O)c3C2=O)C(=O)O[C@H](C)C4)C(=O)c2c(cc3c(c2O)C(=O)O[C@H](C)C3)C1=O | – | -18.2% [at 25.5 µM]
CO[C@H]1[C@H](O[C@H]2CC[C@]3(C=O)[C@H]4CC[C@]5(C)[C@@H](C6=CC(=O)OC6)CC[C@]5(O)[C@@H]4CC[C@]3(O)C2)O[C@H](C)[C@H](O)[C@@H]1OC | – | 13.6%
CCC(=O)N[C@@H](C[C@H](C)C(Cl)(Cl)Cl)C(=O)N1C(=O)C=C(OC)[C@@H]1C[C@H](C)C(Cl)Cl | 27.2 µM (active) | –
COC1C(O)C(C)OC(OC2C(Oc3cccc4c(O)c5c(=O)oc6ccc(C)c7c(=O)oc(c34)c5c67)OC(C)C(O)C2O)C1O (stereo not given) | – | 175%
C/C(=C\[C@H](C)C(=O)C[C@H](O)CC1CC(=O)NC(=O)C1)[C@@H]1OC(=O)/C=C/CC/C=C/C=C/[C@@H]1C | – | 71.2%
